Assay outcomes (PubChem)
RXFP1 antagonist = antagonists of human relaxin receptor RXFP1; actives 0.59% (n = 350,000); activity change, negative = inhibition, % at 57.5 µM; HEK293-RXFP1, relaxin-stimulated cAMP HTRF, 30 min; active compounds read low; AID 1259400;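 active = activity change of -60% or lower, but not beyond a set lower limit; inconclusive = change between -60% and -40%, or beyond the set limit; inactive = change above -40%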; also: % is scaled to controls: 0 for no effect and ±100 for the full control effect
gsp agonist = agonists of gsp mutant (McCune-Albright syndrome); AID 624287; actives 0.13% (n = 340,000); Potency, µM (top dose mostly 76.9 µM), inactives show top-dose activation (cAMP increase), most hits filed as activators; gsp mutant cells, cAMP HTRF, 30 min; active = well fitted activation curve with a large enough effect; inconclusive = small, poorly fitted or top-dose-only effect, or another doubt; inactive = no such curve, though single readings can be large or run the other way; cell line not stated here;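 also: phosphodiesterase inhibitor Ro 20-1724 added with compounds to block cAMP breakdown; potency is read from the fitted curve at half-maximal effect; nearly all actives have a fitted effect of over 60% in size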
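Cells stably selected in G418 were plated at 2000/well, grown 16-24 hr, then given compounds in DMSO with the PDE inhibitor […] (300 uM solution added) for 30 min at 37C; cAMP was read by HTRF.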
RXFP1 agonist = RXFP1 (human) receptor agonism. actives 0.3% (n = 370,000). Q9HBX9. Potency, µM (highest dose often 57.5 µM), without a hit: at the highest dose activation, hits mostly activators. HEK293T-RXFP1 cAMP TR-FRET, 30 min; response scale: percent of porcine relaxin response, buffer zero; active = well fitted activation curve with a large enough effect; inconclusive = small, poorly fitted or top-dose-only effect; also: potency is read from the fitted curve at half-maximal effect; % is scaled to controls: 0 for no effect and ±100 for the full control effect; nearly all actives have a fitted effect of over 60% in size
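HEK293 cells stably expressing RXFP1, treated 30 min at 37C with compounds plus PDE4 inhibitor Ro 20174; cAMP measured by HTRF TR-FRET. Normalized to buffer and 29 nM porcine relaxin; EC50 by Hill fit.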
gsp antag = gsp mutant antagonism. gsp-mutant cells, cAMP HTRF, 30 min. actives 0.4% (n = 340,000). AID 624288. Potency, µM (top dose mostly 76.9 µM), for the others: top-dose activity change, negative = inhibition, most hits filed as inhibitors; calls by dose curve; cell line not stated here;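 also: intracellular cAMP measured with PDE inhibitor Ro 20-1724 present during compound exposure; potency is read from the fitted curve at half-maximal effect; % is scaled to controls: 0 for no effect and ±100 for the full control effect; nearly all actives have a fitted effect of over 65% in size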
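G418-selected cells were plated in DMEM/10% FBS for 16-24 h at 37C, then treated with compounds plus the PDE inhibitor […] (300 uM solution added) for 30 min at 37C. Intracellular cAMP was measured by HTRF after 30 min lysis at room temperature.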
TSHR antagonist = human thyrotropin receptor antagonism. TSHR-expressing cells, TSH-stimulated cAMP HTRF, 2 h; active compounds read low. AID 504810. activity change, negative = inhibition, % at 11.5 µM. actives 0.2% (n = 330,000);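 active = activity change below a set negative limit, meaning inhibition stronger than a set level, cut at about -70% in these data; inconclusive = activity change between two set negative limits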; also: % is scaled to controls: 0 for no effect and ±100 for the full control effect
Target sequence (P16473 whole entry, looked up): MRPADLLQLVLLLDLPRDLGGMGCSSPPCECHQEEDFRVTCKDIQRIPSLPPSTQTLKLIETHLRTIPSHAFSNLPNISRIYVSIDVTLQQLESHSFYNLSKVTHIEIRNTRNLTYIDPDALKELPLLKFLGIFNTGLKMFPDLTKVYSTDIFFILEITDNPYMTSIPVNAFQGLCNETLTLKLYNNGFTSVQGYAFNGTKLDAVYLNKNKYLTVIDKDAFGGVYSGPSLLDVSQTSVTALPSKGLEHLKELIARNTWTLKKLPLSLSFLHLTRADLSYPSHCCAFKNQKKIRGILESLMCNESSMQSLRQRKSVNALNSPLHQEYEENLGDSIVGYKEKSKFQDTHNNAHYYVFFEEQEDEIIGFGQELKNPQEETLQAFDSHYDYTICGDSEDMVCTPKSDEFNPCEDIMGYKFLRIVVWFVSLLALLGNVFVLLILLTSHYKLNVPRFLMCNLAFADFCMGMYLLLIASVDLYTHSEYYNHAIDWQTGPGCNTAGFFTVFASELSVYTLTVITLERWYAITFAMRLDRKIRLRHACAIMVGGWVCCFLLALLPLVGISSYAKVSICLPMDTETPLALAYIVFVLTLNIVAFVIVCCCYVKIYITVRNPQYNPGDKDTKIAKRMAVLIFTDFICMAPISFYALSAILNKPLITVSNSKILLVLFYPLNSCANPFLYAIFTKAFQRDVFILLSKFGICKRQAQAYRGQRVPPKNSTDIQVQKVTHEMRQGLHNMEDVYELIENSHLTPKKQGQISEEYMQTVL
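Inhibition of cAMP made by TSHR-expressing cells under TSH stimulation (4nM final, EC80; 2 h, 37 deg C) is quantified with a one-step lysis HTRF kit, anti-cAMP cryptate versus cAMP-d2.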
* hit, by the source's call; ? = inconclusive; · = no result shown; [ ] = dose if it differs, or a comment. Most compounds without a hit are left out; they make up all but 1% or so of the library.

SMILES | RXFP1 antagonist | gsp agonist | RXFP1 agonist | gsp antag | TSHR antagonist
C=C1CCC2C(C)(C)[C@@H](O)CC[C@@]2(C)[C@@H]1COc1ccc2ccc(=O)oc2c1 (stereo partly drawn) | 2 | 5% | 6% | -20% | -76*
COc1cc(OC)c(NC(=O)C(C)n2nc(-c3ccc(C)c(C)c3)ccc2=O)cc1Cl (stereo not drawn) | -11 | · | 1% | · | ·
CCCCN1C(=O)c2[nH]nc(-c3ccccc3O)c2C1c1cc(Br)c(O)c(OC)c1 (stereo not drawn) | -89* | · | -1% | · | ·
COc1ccc(Cn2c(-c3ccc(C)cc3)nc3c(c(=O)c4ccccc4n3C)c2=O)cc1 | 2 | -7% | 4% | 25µM* | -7
Cn1c2c(c(=O)n(C)c1=O)C(C(F)(F)F)(C(F)(F)F)N=C(c1ccc(Cl)cc1)N2 | -11 | -26% | 0% | 40µM* | ?
CCOC(=O)c1ccc(NC(=O)CCn2c(=O)c3cccn3c3cccnc32)cc1 | -5 | · | 16% | · | ·
O=C(O)c1ccccc1C(=O)N1CCc2c([nH]c3ccccc23)C1C(F)(F)F (stereo not drawn) | -29 | 20% | 2% | -1% | 6
CSc1ncc(Cl)c(C(=O)Nc2nnc(SC/C=C/c3ccccc3)s2)n1 | -32 | ? | -1% | 35µM* | ?
Cc1[nH]c(N=Nc2ccccc2)nc1N=Nc1ccccc1 | -94* | 3%[15.4 µM] | 0% | -18% | -14
COc1ccc2c(c1)O[C@@H](c1cccc(C(F)(F)F)c1)[C@H](OC(=O)Nc1ccc(OC(F)F)cc1)C2=O | · | 8% | 4% | 11µM* | -7
Cc1ccc(S(=O)(=O)Nc2ccccc2C(N)=O)cc1 | -5 | 24% | 0% | 9% | ·
Cc1nn(S(=O)(=O)c2cccs2)c(C)c1Sc1ccccc1 | · | · | 3% | · | -3
Cc1ccc(NC(=O)C2SC(=Nc3ccccc3)C(C(=O)Nc3ccc(Cl)cc3)=C2N)cc1 (stereo not drawn) | -66* | -9%[15.4 µM] | -1% | -8% | -13
COc1ccc(S(=O)(=O)N2CCOC23CCN(C(=O)c2c(F)cccc2Cl)CC3)cc1 | -37 | 1% | 0% | -18% | 2
Cc1cc(CNC(=O)C(C)n2cc([N+](=O)[O-])cn2)c2ccccc2n1 (stereo not drawn) | -8 | 6%[15.4 µM] | ? | 9% | 3
O=C(Cn1c(=O)c2cc(Cl)ccc2n2nncc12)Nc1ccccc1 | · | · | 9% | · | ·
CCCCC(=O)OC1=C(C(=O)c2ccccc2)N(CC)S(=O)(=O)c2ccccc21 | ? | · | -1% | · | ·
Cc1ccccc1-c1nc(CS(=O)(=O)CC(=O)NC2CC2)c(C)o1 | -78* | 4% | 0% | 1% | 23
Cc1cc(N2C(=O)C(O)=C(C(=O)c3cc4ccccc4o3)C2c2ccc(Br)cc2)no1 (stereo not drawn) | 10 | 3.5µM* | 22µM* | -4% | 27
Cc1ccc(C)c(NS(=O)(=O)c2ccc3c4c(cccc24)C(=O)N3)c1 | -79* | · | 0% | · | ·
CSc1nc(-c2cccs2)c(C#N)c(=O)[nH]1 | 23 | 112%[15.4 µM] | 14µM* | 18% | 15
Cc1ccnc(Nc2nc(-c3ccc(O)c(O)c3)cs2)c1 | ? | 15% | 1% | -5% | -23
C=C(C)Cn1c(-c2ccncc2)n[nH]c1=S | -67* | -19%[15.4 µM] | 1% | · | 3
CCn1c(/C=N/c2nc3ccccc3n2C)nc2ccccc21 | 12 | 6% | 0% | 6% | 30
CC(CCC(=O)NN)C1CCC2C3CCC4CC(O)CCC4(C)C3CCC12C (stereo not drawn) | 2 | -8% | · | 7% | ·
SMILES | RXFP1 antagonist | gsp agonist | RXFP1 agonist | gsp antag | TSHR antagonist
COc1ccc(Nc2nc3ccccc3c3nnc(C)n23)cc1Cl | -6 | · | 1% | · | ·
CCC(=O)c1ccc(OCC(O)Cn2c(C)nc3ccccc32)cc1 (stereo not drawn) | -16 | 28µM* | 3% | -39% | -27
N#Cc1c(F)cccc1N1CCN(Cc2ccc3c(c2)OCO3)CC1 | -15 | 21% | 1% | -22% | -90*
COc1ccc(S(=O)(=O)N2CCOC23CCN(C(=O)c2ccc(Cl)cc2Cl)CC3)cc1 | -34 | -38% | 0% | ? | -115*
O=C(/C=C/c1ccccc1)NNC(=O)c1cccc(Cl)c1 | 0 | -14% | 1% | 6% | -3
CCc1ccc(NC(=O)c2sc(-n3nc(C)c(CCC(C)C)c3C)nc2C)cc1 | -13 | · | 11% | · | ·
CCN(C(=O)c1ccc2c(Cl)c3c(nc2c1)CCC3)c1cccc(C)c1 | · | · | 1% | · | 0
